# Compound activity as filed in PubChem.
# PINK1 modulator: modulators of PINK1 expression; PINK1 immunofluorescence, high-content cytometry, 24 h; Potency, µM (series often up to 76.6 µM), inactives show at the top dose activation (PINK1 increase), usual class: activators; actives 0.2% (n = 410,000); AID 624263; active means well fitted activation curve with a large enough effect; inconclusive means small, poorly fitted or top-dose-only effect; cell line not stated here; further: % of control where 0% means no effect; nearly all actives have a fitted effect of over 65% in size
#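 Stable cell line, 250 cells/well, 12 h attachment; compounds pinned at 5 concentrations, 24 h; CCCP control. Fixed with nuclear dye, primary antibodies 12 h at 10 degrees C, secondary plus cell stain; laser-scanning cytometer read.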
# RORg inh: blocks mouse ROR gamma transcriptional activity; P51450; Drosophila S2 Gal4-RORgamma UAS-luciferase reporter, 20 h; Potency, µM (highest dose often 53.6 µM), for inactives: at the highest dose activity change, negative = inhibition, actives largely listed as inhibitors; actives 5.4% (n = 310,000); AID 2551; further: on the % scale 0 is the no-effect control and ±100 the full control effect; nearly all actives have a fitted effect of over 60% in size
# Target sequence (P51450 whole entry, looked up, the tested form may be a part): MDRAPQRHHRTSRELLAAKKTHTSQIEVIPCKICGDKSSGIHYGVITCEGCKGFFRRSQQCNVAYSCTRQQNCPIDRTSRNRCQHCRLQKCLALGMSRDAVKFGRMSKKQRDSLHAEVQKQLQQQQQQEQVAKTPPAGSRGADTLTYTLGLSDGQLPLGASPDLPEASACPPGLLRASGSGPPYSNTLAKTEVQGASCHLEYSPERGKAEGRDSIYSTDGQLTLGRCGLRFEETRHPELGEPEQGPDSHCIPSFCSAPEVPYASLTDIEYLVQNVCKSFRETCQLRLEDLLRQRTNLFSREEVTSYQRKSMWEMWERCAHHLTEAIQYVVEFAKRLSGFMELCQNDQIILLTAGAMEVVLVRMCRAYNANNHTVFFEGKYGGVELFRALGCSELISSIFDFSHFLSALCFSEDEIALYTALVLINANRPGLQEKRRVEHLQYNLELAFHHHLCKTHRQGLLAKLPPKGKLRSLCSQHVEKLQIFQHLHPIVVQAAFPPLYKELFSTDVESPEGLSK
#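 Luciferase reporter read in Schneider cells carrying Gal4-RORγ (mouse) and UAS-Photinus luciferase; cells given compound 1 h before 700 uM copper sulfate induction, then incubated 20 h at ambient temperature.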
# VP16 counter: inhibits Gal4-VP16 luciferase reporter, ROR gamma counter-screen | Drosophila S2 Gal4-VP16 UAS-luciferase, luminescence, 20 h | Potency, µM (series often up to 53.6 µM), for inactives: at the highest dose activity, negative = inhibition, most hits filed as inhibitors | actives 3.5% (n = 310,000) | AID 2546;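 further: Gal4-VP16 expression switched on by copper sulfate through the metallothionein promoter; on the % scale 0 is the no-effect control and ±100 the full control effect; nearly all actives have a fitted effect of over 50% in size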
# ClpP mod: qHTS Assay for Activators of ClpP; actives 1.9% (n = 340,000); Potency, µM (series often up to 57.5 µM), inactives show top-dose activity change, negative = active; purified B. subtilis ClpP, FRET peptide cleavage, 20 min; ATP-dependent Clp protease proteolytic subunit (Bacillus subtilis (strain 168)), P80244; active means well fitted falling curve with a large enough effect; inconclusive means small, poorly fitted or top-dose-only effect; inactive means no such curve, though single readings can be large or run the other way; further: the source files actives as falling curves though it sought activators and does not explain the sign; nearly all actives have a fitted effect of over 65% in size
# Target sequence (P80244 whole entry, looked up): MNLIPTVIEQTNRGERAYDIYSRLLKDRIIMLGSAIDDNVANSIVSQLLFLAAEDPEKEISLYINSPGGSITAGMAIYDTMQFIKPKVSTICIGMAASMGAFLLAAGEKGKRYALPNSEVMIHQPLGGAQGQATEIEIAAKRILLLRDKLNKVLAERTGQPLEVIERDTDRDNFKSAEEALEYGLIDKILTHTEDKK
#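 ClpP 10 microg/mL final, pH 8 Tris/KCl buffer with BSA, glycerol, Tween-20; compound pinned in; FRET-FV substrate; RT 20 min; Ex320/Em430; ΔFRET vs ADEP 5.8 microM, DMSO, no enzyme.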
# Sfp PPTase inh: inhibitors of Bacillus subtilis Sfp phosphopantetheinyl transferase; actives 3.5% (n = 310,000); Biochemical Sfp PPTase activity, qHTS; Potency, µM, inactives show largest response in the series, negative = inhibition, hits mostly inhibitors; AID 1490;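 further: the enzyme is Sfp with the accession as filed and its product quenches rhodamine fluorescence; 0% = enzyme reaction without inhibitor and -100% = no enzyme wells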
#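 Fluorescence-quenching assay: 15 nM Sfp-PPTase preincubated 15 min at room temperature with compound, then 5 uM rhodamine-CoA and 12.5 uM BHQ-2-labelled YbbR peptide added. Fluorescence (ex 525/em 598 nm) read at start and after 30 min; difference gives rate.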
# Epigenetic reg: epigenetic control regulation, reporter derepression; AID 1865; Potency, µM (titrated, usually from 53.9 µM), for inactives: top-dose GFP activation, actives largely listed as activators; actives 0.2% (n = 280,000); murine LDR cells, GFP reporter derepression, 30 h; further: % of control where 0% means no effect; nearly all actives have a fitted effect of over 60% in size
#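 Readout is the number of GFP-expressing murine LDR cells, counted by cytometry following washing. Cells were treated with compound for 30 h at 37 C; the stably integrated CMV-GFP locus is normally silent.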
# * marks the source's active call; other numbers are inactive results; ? = inconclusive; . = no result given; [ ] = dose if it differs, or a comment. An excerpt weighted towards active compounds, which were near 8.1% of everything screened. Unless noted, the call rests on the fitted dose curve; in most records, active means well fitted curve in the direction sought with a large enough effect; inconclusive means small, poorly fitted or top-dose-only effect, or another doubt; inactive means no such curve, though single readings can be large; an effect the other way counts as inactive or inconclusive. Potency means the concentration at half of the fitted maximal effect.
SMILES,PINK1 modulator,RORg inh,VP16 counter,ClpP mod,Sfp PPTase inh,Epigenetic reg
S=c1[nH]nc(COc2ccccc2)n1/N=C/c1ccc(Cl)cc1Cl,3%,7.1µM*,-21%,-1%,-1%,.
O=C(/C=C/c1ccc(O)cc1)c1cccs1,.,14µM*,-3%,.,-21%,-3%
CCCS(=O)(=O)c1nnnn1-c1cccc(OC)c1,-5%[38.3 µM],1.8µM*,4.5µM*,0%,-24%,0%
COc1ccc(NC(=O)CSc2[nH]c(=O)cc(C)c2C#N)cc1OC,.,-9%,-2%,1%,-12%,2%
COc1cccc(OC)c1C(=O)N1CCN(Cc2ccccc2C(F)(F)F)CC1,2%,-23%,7%,32µM*,?,-1%
CCN(CC(=O)Nc1ccc2c(c1)OC(F)(F)O2)Cc1nc2ccccc2c(=O)[nH]1,8%,10µM*,?,0%,-16%,-3%
CC1CC2(CCCCC2)Nc2c1ccc1ccccc21 (stereo not drawn),2%,?,-4%,18µM*,-2%,-1%
CCCn1c(/C=C/c2ccco2)nc2ccccc21,1%,-38%,?,-27%,35µM*,0%
CN(C(=S)Nc1ccc(Oc2ccccc2)cc1)c1ccc(O)cc1,-2%,-1%,-1%,30%,7.9µM*,-2%
Cc1c(C(=O)N2CCOCC2)oc2c1-c1nn(CC(=O)NCc3ccccc3)cc1CC2,0%,.,.,23%,.,1%
CCOC(=O)c1ccc(NC(=O)CCC(=O)N2CCSc3ccccc32)cc1,1%,.,.,1%,.,3%
CCNC(=S)Nc1ccc(OCC)cc1,1%,13µM*,?,-1%,14%,-1%
NC(=O)CC(NC(=O)c1ccc(Br)cc1)c1ccc(N2CCC(Cc3ccccc3)CC2)c([N+](=O)[O-])c1 (stereo not drawn),1%,-6%,20µM*,-3%,-5%,.
COc1ccc(-c2nc(CSCC(=O)NCCc3ccc(C)cc3)c(C)o2)cc1OC,0%,.,.,32µM*,.,2%
Cc1ccc(OCC(=O)Nc2nonc2-c2ccc(Br)cc2)cc1C,3%,.,.,-1%,.,-3%
O=C(NC1=NCCS1)c1ccncc1,1%,-14%,5%,-2%,5%,-1%
Cc1ccc(C(=O)NC(C#N)=C(Cl)Cl)cc1,-1%,8.9µM*,10µM*,.,-5%,?
CCCCOC(=O)c1ccc(NC(=S)NC(=O)c2c(Cl)cnn2CC)cc1,0%,7.1µM*,18µM*,0%,45µM*,9%
O=C(c1ccc2[nH]ccc2c1)N1CCOc2ccc(CN3CCN(c4ccccn4)CC3)cc2C1,-1%,.,.,.,.,.
COc1ccc(-c2nnc(Nc3nc4c(OC)cccc4s3)o2)c(OC)c1,13%[38.3 µM],1.6µM*,?,16µM*,-17%,3%
Cc1c(N2C(=O)/C(=C/C3CC=CCC3)SC2=S)c(=O)n(-c2ccccc2)n1C (stereo not drawn),16%,-38%,-12%,-3%,45µM*,0%
Cc1cc(O)c(C)c(O)c1/C=N/NC(=O)c1cccnc1,-1%,7.9µM*,7.9µM*,.,15%,.
S=c1[nH]nc(-c2ccco2)n1C1CCCCC1,1%,10µM*,?,-6%,-20%,0%
CCN(CC(=O)Nc1cccc(Br)c1)Cc1nc2ccccc2c(=O)[nH]1,-2%,4µM*,7.1µM*,-3%,-15%,1%
Cc1nc2sc3c(c2c(=O)[nH]1)CCCCC3,1%,16%,-7%,.,6%,-2%
SMILES,PINK1 modulator,RORg inh,VP16 counter,ClpP mod,Sfp PPTase inh,Epigenetic reg
Cc1cccc(-c2cc3nc(-c4ccccc4)cc(=O)n3[nH]2)c1,10%,?,?,.,3%,.
Cc1cccc(NC(=O)c2cc(S(=O)(=O)N3CCc4ccccc43)ccc2F)c1C,1%,.,.,-4%,.,1%
CC(=O)c1cccc(NC(=O)c2c(N3CCCC3=O)c3cc(F)ccc3n2C)c1,1%,.,.,?,.,-1%
COc1cccc(C(C)NC(=O)Nc2cccc(C(F)(F)F)c2)c1 (stereo not drawn),0%,?,35µM*,-1%,41%,-1%
O=C(NCc1ccccn1)Nc1ccc(Br)cc1Cl,1%,37%,-2%,.,17%,.
c1cncc(-c2cc(NCc3cccs3)ncn2)c1,3%,7%,-14%,.,-26%,.
O=C(NCc1ccccn1)Nc1ccc(Cl)cc1Cl,-2%,0%,1%,1%,5%,.
CCCSC1=N/C(=C\C=C\c2ccco2)C(=O)S1,?,-4%,4%,1%,32µM*,-1%
CSC1=NC(NCCCO)c2c(sc3c2CC(C)(C)OC3)N1 (stereo not drawn),3%,30%,-5%,11µM*,-20%,0%
Cc1cc([N+](=O)[O-])cc2c1NC(=O)C2(O)N1CCOCC1 (stereo not drawn),1%,11µM*,?,2%,-8%,3%
Cc1ccc(/C=C/C(=O)OCC(=O)NCCN2C(=O)CSC2=O)o1,-1%,-3%,17%,-2%,32µM*,3%
Cc1cc(C(=O)NC2=NCCS2)cs1,?,11µM*,?,-1%,16%,0%
COc1ccccc1C1CN(CC(=O)NCC2OCCc3ccccc32)Cc2ccccc2O1 (stereo not drawn),0%,.,.,.,.,.
Cc1cccc(N2CN(Cc3ccco3)CNC2=S)c1,0%,11µM*,?,-7%,21%,0%
CCC(=O)NC1=C(C#N)C2(CCCC2)Cc2ccccc21,1%,0%,3%,32µM*,-2%,1%
CC(C)Cn1cnc2sc3c(c2c1=N)CCCC3,3%,0%,?,-4%,0%,4%
